# Test results taken from PubChem BioAssay AID504616 (Sanford-Burnham Center for Chemical Genomics, 2011).
# The other results are listed elsewhere or left out. Values without a mark were called inactive.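 The calls were made as follows: active = mean activity change at or below -40% when tested at 20 µM; inactive = the rest.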
# Experiment: detection-step artefacts after finished caspase reaction – biochemical, fluorescence, Rh110, 20 µM, artefact control for Apaf-1 activator project, confirmation (AID 504616)
# Settings: quenched caspase reaction, Ex480/Em540, at 20 µM
row,Compound,fluorescence interference (activity change) [%]
1,CCCC(=O)Nc1nc2ccc(NC(=O)c3c(F)c(F)c(OC)c(F)c3F)cc2s1,7.74
2,CC(=O)NC(=S)NNC(=O)c1ccc(Br)cc1,-5.11
3,COc1ccc(OCCCC(=O)NCCc2ccccc2)cc1,3.73
4,CC(C)OCCCNC(=S)N1CCC(C(=O)c2ccc3c(c2)OCCO3)CC1,3.57
5,CCOCCc1c(O)nc(SCC(=O)NCc2ccco2)[nH]c1=O,-8.32
6,COc1ccc(S(=O)(=O)N2CCCCC2)cc1NC(=O)c1cc([N+](=O)[O-])ccc1N1CCOCC1,4.4
7,CC(C)N1CCC(NC(=O)Nc2ccccc2)CC1,-6.69
8,O=C(CSc1ccc(-c2ccc(-n3cccn3)cc2)nn1)Nc1ccc([N+](=O)[O-])cc1,2.63
9,O=C(CCc1ccccc1)NNC(=O)c1ccc(Br)cc1,-7.61
10,O=c1[nH]c2c(c(=O)n1Cc1ccccc1)CCC2,13.7
11,O=C(CN1C(=O)C2C3C=CC(C3)C2C1=O)NCCc1ccccc1Cl (configuration not stated),-3.43
12,Brc1ccc(/C=N/N2CCN(C3c4ccccc4-c4ccccc43)CC2)s1,-2.39
13,COc1cccc(C(=O)Nc2ccc(N3CCCC3)cc2)c1,2.88
14,CC1COc2ccccc2N1C(=O)c1cccnc1Cl (configuration not stated),0.54
15,N#CC1(C#N)C(C(=O)C23CC4CC(CC(C4)C2)C3)C12CCOCC2 (configuration not stated),-0.76
16,C=CC1=C(C(=O)O)N2C(=O)[C@@H](NC(=O)/C(=N/OCC(=O)O)c3csc(N)n3)[C@H]2SC1,3.12
17,CCOCCCNC(=O)c1c[nH]c2cc(C)ccc2c1=O,8.21
18,Cc1nn(CC(=O)Nc2ccc(C#N)cc2)c(C)c1[N+](=O)[O-],-2.47
19,COc1ccc(C2c3ccc(O)cc3Oc3ncn(CCCO)c(=N)c32)cc1OC (configuration not stated),-0.45
20,C=C(C)C(=O)Nc1cccc(C2=NOC3(C2)C[C@H](C(N)=O)N(C(=O)C(c2ccccc2)c2ccccc2)C3)c1 (some centres not stated),7
21,Cc1ccc(S(=O)(=O)c2c(N)n(C)c3nc4ccccc4nc23)cc1,-4.76
22,COc1cc(C(=O)NCc2nnc(SCC(=O)Nc3nc4ccc(C)cc4s3)o2)cc(OC)c1OC,-5.21
